# Activity calls are given as the source filed them. The calls were made as follows: active = hit-call score of the fitted dose curve at least 0.9, where 1 is the maximum; inactive = score below 0.9.
# Experiment: ATG_M_32_CIS: Attagene CIS-FACTORIAL HepG2 Assay for M32 Transcription Factor (Internal Marker) (AID 2282949);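 also: background control marker of the multiplexed CIS panel rather than a real target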
# Details: HepG2 Attagene cis-factorial M32 reporter, mRNA; actives raise or lower the signal
# Outline: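 Transient MRTU transfection of HepG2; 24 h compound treatment; TriZol RNA, oligo(dT) RT, reporter PCR, 6-FAM primer extension, HpaI cut, CE. Gain/loss of signal vs DMSO.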
row,SMILES,outcome
1,O=S1(=O)OC(c2cc(Br)c(O)c(Br)c2)(c2cc(Br)c(O)c(Br)c2)c2ccccc21,inactive
2,Cc1cc(Cl)ccc1OCCCC(=O)O,inactive
3,C#C[C@]1(O)CC[C@H]2[C@@H]3CCC4=CC(=O)CC[C@]4(C)[C@H]3CC[C@@]21C,inactive
4,C[C@@H]1O[C@@H](O[C@H]2C[C@@H](O)[C@]3(CO)[C@H]4[C@H](O)C[C@]5(C)[C@@H](C6=CC(=O)OC6)CC[C@]5(O)[C@@H]4CC[C@]3(O)C2)[C@H](O)[C@H](O)[C@H]1O,inactive
5,C[N+](C)(C)Cc1ccccc1,inactive
6,COP(=S)(OC)Oc1cc(Cl)c(I)cc1Cl,inactive
7,O=c1oc2ccccc2c(O)c1C(CC(O)c1ccc(-c2ccc(Br)cc2)cc1)c1ccccc1 (stereo unspecified),inactive
8,CN(N=O)C(N)=O,inactive
9,O=S(=O)(F)C(F)(F)C(F)(F)C(F)(F)C(F)(F)F,inactive
10,OCC(c1ccc(Cl)cc1)c1ccc(Cl)cc1,inactive
11,CCCCC(CC)C(=O)Cl (stereo unspecified),inactive
12,C=CC(F)(C(F)(F)F)C(F)(F)C(F)(F)F (stereo unspecified),inactive
13,CN(C)CCN(C)C,inactive
14,CCCCS(=O)(=O)Cl,inactive
15,Fc1cccc(Cl)c1CCl,inactive
16,Nc1ncn[nH]1,inactive
17,CCCCOC(C)=O,inactive
18,CC(=O)C(F)(F)C(F)(F)F,inactive
19,C#CCOC(=O)/C=C(C)/C=C/CC(C)CCCC(C)C (stereo unspecified),inactive
20,OC(Cc1ccccc1Cl)(Cn1cncn1)C1(Cl)CC1 (stereo unspecified),inactive
21,Cc1cc(C(F)(C(F)(F)F)C(F)(F)F)ccc1NC(=O)c1cccc(I)c1C(=O)NC(C)(C)CS(C)(=O)=O,inactive
